From the antibiotic and cytotoxicity screens of Wong et al. (2023) come the findings set out here.

Molecules are shown by their SMILES. In all, about 39,000 compounds went through this assay and about 500 (1.3%) were called active. The list comes from a sample in which actives are over-represented; it also holds similar structures and randomly drawn compounds.

The test system of this test is S. aureus RN4220. The experiment in a line: growth inhibition call (relative growth <= 0.2). The note with it: 50 µM.
With `COCCCNC(=O)C1[C@@H]2CC[C@H]1CNC2` (stereo partly drawn), the growth inhibition call is “inactive”. The same measure for `CCn1cnc2c(Nc3cccc(Cl)c3)nc(N[C@@H]3CCCC[C@@H]3N)nc21`: “inactive”; for `CCCC12CNCC(C)(CNC1)C2=O`: “inactive”; for `CC[C@@]1(O)C[C@H](O[C@H]2C[C@H](N(C)C)[C@H](O)[C@H](C)O2)c2c(cc3c(c2O)C(=O)c2c(O)ccc(O)c2C3=O)[C@H]1C(=O)OC`: “inactive”. The same measure for `O=[N+]([O-])C(Br)(CO)CO` [listing 1 of 2 here]: “active”; for `O=[N+]([O-])C(Br)(CO)CO` [listing 2 of 2 here]: “active”. As to `CCOP(=S)(OCC)Oc1nc(Cl)c(Cl)cc1Cl`, the growth inhibition call is “inactive”. To `O=C1C=C2C(=CCOC2O)O1` (stereo not drawn) belongs “active”; to `O=[N+]([O-])c1cc(O)c(O)c([N+](=O)[O-])c1`, “inactive”; to `C[C@@H]1CN([C@H](C)CO)C(=O)CCCn2nncc2CO[C@@H]1CN(C)C(=O)Oc1ccc2ccccc2c1`, “inactive”. To `CNC(=O)Oc1ccc2c(c1)C1(C)CCN(C)C1N2C.O=S(=O)(O)O` (stereo not drawn) belongs “inactive”; to `O=C(O)C[C@H]1CC[C@@H]2NC[C@H](O)COC[C@H]2O1`, “inactive”; to `O=C(c1ccccc1)C12CN3CN(CN(C3)C1)C2`, “inactive”. On to `C[C@H]1O[C@H](C[N+](C)(C)C)C[C@@H]1O`, for which the growth inhibition call was “inactive”.

Take `c1ccc2sc(C3(N4CCCC4)CCCCC3)cc2c1`: the growth inhibition call is “inactive”. The same measure for `C[C@@]1(O)[C@H](O)[C@@H](CO)O[C@H]1n1ccc2c(N)ncnc21`: “inactive”. In the case of `O=C(O)C(Cl)Cl.[NaH]`, the growth inhibition call was “inactive”. Turning to `C[C@@H](N)Cc1c[nH]c2ccc(O)cc12`, the growth inhibition call is “inactive”. The same measure for `O=C1C=C2C(=CCO[C@@H]2O)O1`: “inactive”; for `Cc1nc(-c2ccc(-c3ccc(C(=O)N4CCc5cc6c(cc54)C4(CCN(C)CC4)CO6)cc3)c(C)c2)no1`: “active”. The same measure for `CCCCCCCCCCCCCCCC[n+]1ccccc1.[Cl-]`: “inactive”; for `Cc1cc2c(C(C)C)c(O)c(O)c(C=O)c2c(O)c1-c1c(C)cc2c(C(C)C)c(O)c(O)c(C=O)c2c1O`: “inactive”; for `O[C@H]1[C@H](O)[C@@H](O)CN2CC[C@H](O)[C@H]12`: “inactive”. The same measure for `N[C@@]1(C(=O)O)CC[C@@H](C(=O)O)C1.N[C@]1(C(=O)O)CC[C@H](C(=O)O)C1`: “inactive”.

Regarding `C1CC2(CCN1)OCCO2`, the growth inhibition call is “inactive”.

For the compound `CCC(C(=O)[O-])C1CCC(C)C(C(C)C(O)C(C)C(=O)C(CC)C2OC3(C=CC(O)C4(CCC(C)(C5CCC(O)(CC)C(C)O5)O4)O3)C(C)CC2C)O1.[Na+]` (stereo not drawn), the growth inhibition call was “active”. For the compound `CCCCCCCCCc1ccc(O)cc1`, the growth inhibition call is “inactive”. The same measure for `[O-][n+]1ccccc1[S][Zn][S]c1cccc[n+]1[O-]`: “active”. The same measure for `NC(=O)c1cc([N+](=O)[O-])cc([N+](=O)[O-])c1`: “inactive”; for `C=C(C)[C@@H]1CCC(C)=C[C@H]1c1c(OC)cc(C)cc1OC`: “inactive”; for `CN1CC2(CNC2)OCCS1(=O)=O`: “inactive”.

As for `CC(=O)OC1CC(OC2C(O)CC(OC3C(O)CC(OC4CCC5(C)C(CCC6C5CC(O)C5(C)C(C7=CC(=O)OC7)CCC65O)C4)OC3C)OC2C)OC(C)C1OC1OC(CO)C(O)C(O)C1O` (stereo not drawn), the growth inhibition call was “inactive”. The same measure for `CCC1=C[C@@H]2[C@H](C1)C[C@]2(CN)CC(=O)O`: “inactive”; for `Oc1ccccc1-c1ccccc1O`: “inactive”. To `CCCCS(=O)(=O)N1C[C@H]2CNC[C@@H]2C1` belongs “inactive”; to `COc1ccc2c(c1)C[C@H](N)C2`, “inactive”. The same measure for `O=C(O)C=CC(=O)O.c1ccc2nc(N3CCNCC3)ccc2c1`: “inactive”; for `CCC1(C2OC(C3OC(O)(CO)C(C)CC3C)CC2C)CCC(C2(C)CCC3(CC(O)C(C)C(C(C)C(OC)C(C)C(=O)[O-])O3)O2)O1.[Na+]` (stereo not drawn): “active”; for `CCO[C@H]1[C@H]2CC[C@@H]1NC2`: “inactive”. `OCCN1CC2(CCN(c3nccs3)C2)C1`: the growth inhibition call was “inactive”. In the case of `COC(=O)C[C@@H]1CC[C@@H]2NC[C@H](O)COC[C@H]2O1`, the growth inhibition call was “inactive”. In the case of `CC[C@@H](C)C(=O)O[C@H]1[C@H](O)[C@H]2[C@@H](CN3C[C@@H](C)CC[C@@H]3[C@@]2(C)O)[C@H]2C[C@]34O[C@]5(O)[C@@H](OC(=O)[C@@](C)(O)CC)CC[C@@]3(C)[C@@H]5[C@@H](OC(C)=O)[C@@H](OC(C)=O)[C@@H]4[C@@]21O`, the growth inhibition call was “inactive”.

Regarding `CNC(C)C(O)c1ccccc1.Cl` (stereo not drawn), the growth inhibition call is “inactive”. To `C=C(CCCCCCCCCCCCCCCC)OOC[C@@H](COP(=O)(ON)O[C@@H]1[C@H](O)[C@H](O)[C@@H](OP(=O)(O)ON)[C@H](OP(=O)(O)ON)[C@H]1O)OOC(=C)CC/C=C/C/C=C/C/C=C/C/C=C/CCCCC` (stereo partly drawn) belongs “inactive”; to `CC(C)=CCCC1(C)C=Cc2c(O)c3c(c(CC=C(C)C)c2O1)OC12C(=CC4CC1C(C)(C)OC2(CC=C(C)C(=O)O)C4=O)C3=O` (stereo not drawn), “inactive”.

As for `Oc1ccccc1N1CCNCC1`, the growth inhibition call was “inactive”. The same measure for `CC(=O)N[C@@H]1[C@H](O[C@@H]2O[C@H](C[C@@H](O)[C@H]3O[C@@H](n4ccc(=O)[nH]c4=O)[C@H](O)[C@@H]3O)[C@H](O)[C@H](O)[C@H]2NC(=O)/C=C/CCCCCCCCC(C)C)O[C@@H](CO)[C@H](O)[C@H]1O`: “active”; for `O=c1cccc2n1C[C@@H]1C[C@H]2CN(CCO)C1`: “inactive”; for `COc1cc2c3cc1Oc1c(OC)c(OC)cc4c1[C@@H](Cc1cccc(c1)Oc1ccc(c(O)c1)C[C@@H]3N(C)CC2)N(C)CC4`: “inactive”.

As to `COc1cccc2c1C(=O)c1c(O)c3c(c(O)c1C2=O)C[C@@](O)(C(=O)CO)C[C@@H]3O[C@H]1C[C@H](N2CCO[C@H](OC)C2)[C@H](O)[C@H](C)O1`, the growth inhibition call is “active”. Regarding `C=C1[C@@H](C)[C@H]2[C@H](Cc3ccccc3)NC(=O)[C@]23[C@H](OC(C)=O)/C=C/[C@](C)(O)C(=O)[C@@H](C)C/C=C/[C@H]3[C@@H]1O`, the growth inhibition call is “inactive”. For `O.O.O.O=C([O-])C1[O][Sb]2[O]C(=O)C([O]2)C(C(=O)[O-])[O][Sb]2[O]C(=O)C1[O]2.[K+].[K+]` (stereo not drawn), the growth inhibition call was “inactive”. To `CCn1nc(-c2cccnc2)nc2c(=O)n(C)c(=O)nc1-2` belongs “active”. To `Oc1ccc(Cl)cc1Cc1cc(Cl)ccc1O` belongs “inactive”; to `COP(=S)(OC)Oc1ccc(Sc2ccc(OP(=S)(OC)OC)cc2)cc1`, “inactive”; to `Cn1ncnc2c(=O)n(C)c(=O)nc1-2`, “inactive”. The same measure for `O=C(NCNC(=O)N[C@H]1C(=O)NC(=O)N1CO)N[C@H]1C(=O)NC(=O)N1CO`: “inactive”; for `CN1C(=O)[C@]23CC4=CC=C[C@H](O)[C@H]4N2C(=O)[C@@]1(CO)SS3`: “inactive”; for `CCCCOC(=O)C1=CC(=O)CC(C)(C)O1`: “inactive”. Turning to `N#Cc1nn(-c2c(Cl)cc(C(F)(F)F)cc2Cl)c(N)c1S(=O)C(F)(F)F` (stereo not drawn), the growth inhibition call is “inactive”. To `COc1ccc(CN2CCNCC2)c(OC)c1OC.Cl.Cl` belongs “inactive”; to `CCCCCCCCCCCCCCCC[N+](C)(C)C.[Br-]`, “inactive”; to `CN[C@@H]1[C@@H](O)[C@@H](O[C@@H]2[C@H](O)[C@@H](O[C@H]3O[C@H]([C@@H](C)O)[C@@H](O)[C@H](O)[C@H]3N)[C@H](N)C[C@@H]2N)OC[C@]1(C)O`, “inactive”. To `CN1C(=O)[C@@]23C[C@]4([C@@]56C[C@]78SS[C@](CO)(C(=O)N7[C@@H]5Nc5ccccc56)N(C)C8=O)c5ccccc5N[C@H]4N2C(=O)[C@@]1(CO)SS3` belongs “active”; to `CC(=O)[O][PbH2][O]C(C)=O`, “inactive”; to `NCCc1nnc2n1CCCCC2`, “inactive”. To `CCN(CC)S(=O)(=O)c1ccc(Cn2nc(C(=O)Nc3ccc(N4CCCCC4)cc3)c3ccccc32)cc1` belongs “inactive”. Regarding `CC12CCC(O)CC1CCC1C2CC(O)C2(C)C(C3=CC(=O)OC3)CCC12O` (stereo not drawn), the growth inhibition call is “inactive”.

With `CN(C)C(=O)CCC(=O)N1C[C@H]2C[C@@H]1CN2`, the growth inhibition call was “inactive”. For the compound `O=C1O[C@H]2CN[C@@H]1C2`, the growth inhibition call is “inactive”. The same measure for `CCC(COC(=O)c1cc(OC)c(OC)c(OC)c1)(c1ccccc1)N(C)C.O=C(O)C=CC(=O)O` (stereo not drawn): “inactive”; for `CN1C[C@H](C(=O)N[C@]2(C)O[C@@]3(O)[C@@H]4CCCN4C(=O)[C@H](Cc4ccccc4)N3C2=O)C=C2c3cccc4[nH]cc(c34)C[C@H]21`: “inactive”. The same measure for `COP(=S)(OC)Oc1cc(Cl)c(Cl)cc1Cl`: “active”. The same measure for `CC1OC(OC2C(O)C(O)C(O)C(O)C2O)C(N)CC1NC(=N)C(=O)O.Cl` (stereo not drawn): “inactive”. Consider `CC(C)c1cc2c(c(O)c1O)C1(C(=O)O)CCCC(C)(C)C1CC2` (stereo not drawn), for which the growth inhibition call is “inactive”. The same measure for `CNc1ccc(C(=O)C[C@@H](O)CC[C@@H](C)[C@H]2OC(=O)C[C@@H](O)CC(=O)C[C@@H](O)C[C@@H](O)C[C@@H](O)C[C@@H](O)C[C@@]3(O)C[C@@H](O)[C@H](C(=O)OC)[C@@H](C[C@@H](O[C@@H]4O[C@H](C)[C@@H](O)[C@H](N)[C@@H]4O)\C=C/C=C\C=C/C=C\C=C/C=C\C=C/[C@@H]2C)O3)cc1`: “inactive”; for `O=[N+]([O-])c1ccc([As](=O)(O)O)cc1`: “inactive”.

Take `NCCO.NCCO.O[AsH]O[AsH]O` (stereo not drawn): the growth inhibition call is “inactive”.

With `CCCCOC(=O)c1ccccc1C(=O)OCCCC`, the growth inhibition call was “inactive”. The same measure for `c1nc(N2CCN3CCC[C@H]3C2)c2[nH]cnc2n1`: “inactive”. To `CC(C)[C@@H]1NC[C@@H]2CCCN2C1=O` belongs “inactive”; to `CCCC[C@@H](C)[C@@H](OC(=O)C[C@@H](CC(=O)O)C(=O)O)[C@H](C[C@@H](C)C[C@H](O)CCCC[C@@H](O)C[C@H](O)[C@H](C)N)OC(=O)C[C@@H](CC(=O)O)C(=O)O`, “inactive”. To `CN[C@@H]1[C@@H](O)[C@@H](O[C@@H]2[C@@H](O)[C@H](O[C@H]3O[C@H](CN)CC[C@H]3N)[C@@H](N)C[C@H]2N)OC[C@]1(C)O.CN[C@@H]1[C@@H](O)[C@@H](O[C@@H]2[C@@H](O)[C@H](O[C@H]3O[C@H]([C@@H](C)N)CC[C@H]3N)[C@@H](N)C[C@H]2N)OC[C@]1(C)O.CN[C@@H]1[C@@H](O)[C@@H](O[C@@H]2[C@@H](O)[C@H](O[C@H]3O[C@H]([C@@H](C)NC)CC[C@H]3N)[C@@H](N)C[C@H]2N)OC[C@]1(C)O` belongs “inactive”; to `CO[C@@H]1C[C@@H](C[C@H]2CC[C@H](C)[C@H]([C@@H](C)C(=O)O)O2)O[C@]2(O[C@](C)([C@H]3CC[C@@](C)([C@H]4O[C@@H]([C@H]5O[C@@](O)(CO)[C@H](C)C[C@@H]5C)C[C@@H]4C)O3)C[C@H]2C)[C@@H]1C`, “active”; to `O=C([O-])Cc1ccccc1.[Na+]`, “inactive”.

Take `O=[As]O[As]=O` (stereo not drawn): the growth inhibition call is “inactive”. To `CN(C)[C@@H]1C(=O)C(C(N)=O)=C(O)[C@@]2(O)C(O)=C3C(=O)c4c(O)cccc4[C@](C)(O)[C@H]3C[C@@H]12` belongs “active”. To `CC[C@@H](C(=O)[C@@H](C)[C@@H](O)[C@H](C)[C@@H]1O[C@@H]([C@@H](CC)C(=O)O)CC[C@@H]1C)[C@H]1O[C@]2(C=C[C@@H](O)[C@]3(CC[C@@](C)([C@H]4CC[C@](O)(CC)[C@H](C)O4)O3)O2)[C@H](C)C[C@@H]1C` belongs “active”. The same measure for `CO[C@@H]1C=C[C@@H]2[C@H]1N2CCCO` (stereo partly drawn): “inactive”; for `CCCCC(=O)N1C[C@@H]2CCNC[C@@H]21`: “inactive”; for `C=C[C@H]1[C@H](O[C@@H]2O[C@H](CO)[C@@H](O)[C@H](O)[C@H]2O)OC=C2C(=O)OCC[C@H]21`: “inactive”. As to `O=[N+]([O-])c1ccc(N(CCO)CCO)c2c1no[n+]2[O-]`, the growth inhibition call is “active”.

In the case of `CC1=C2CC3C(CC=C4CC(O)CCC43C)C2CCC12OC1CC(C)CNC1C2C` (stereo not drawn), the growth inhibition call is “inactive”.
